# Reference: the supplement of paper PMC8975748
# Where a name gives a salt, the structure may show the parent alone.
# Test system: Saccharomyces cerevisiae BY4741 SeMeCo community
# Assay: z-score of subpopulation abundance vs DMSO median, subpopulation auxotrophic for HM; higher = larger share of this subpopulation than in DMSO controls
# Details: 10 µM; 24 h; SM minimal medium; subpopulation (auxotrophy): HM
# Protocol: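 Fluorescent four-plasmid SeMeCo (self-establishing metabolically cooperating S. cerevisiae BY4741 community; plasmids pH-mRuby2, pL-mWasabi, pU-eCFP, pM-TagRFP657) was grown 24 h in minimal SM medium with each Selleck FDA-approved drug at 10 µM in 384-well plates. Cells were fixed and imaged by high-content confocal microscopy. For each auxotrophic subpopulation (and the prototroph), a z-score gives the deviation from the DMSO vehicle-control population median.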
row,Compound,z-score of subpopulation abundance
1,O=C(O)c1cn(C2CC2)c2cc(N3CCNCC3)c(F)cc2c1=O [Ciprofloxacin hydrochloride hydrate],0.16
2,CC[C@H]1OC(=O)[C@H](C)[C@@H](O[C@H]2C[C@@](C)(OC)[C@@H](O)[C@H](C)O2)[C@H](C)[C@@H](O[C@@H]2O[C@H](C)C[C@H](N(C)C)[C@H]2O)[C@](C)(O)C[C@@H](C)CN(C)[C@H](C)[C@@H](O)[C@]1(C)O [Azithromycin Dihydrate],0.39
3,CCC1(C)CC(=O)NC1=O (stereo not given) [Ethosuximide],-0.5
4,C1N2CN3CN1CN(C2)C3 [Methenamine],1.35
5,CC[C@@H]([C@H](C)O)n1ncn(-c2ccc(N3CCN(c4ccc(OC[C@@H]5CO[C@@](Cn6cncn6)(c6ccc(F)cc6F)C5)cc4)CC3)cc2)c1=O [Posaconazole],11.5
6,Cc1nc(NC(=O)N2CCC[C@H]2C(N)=O)sc1-c1ccnc(C(C)(C)C(F)(F)F)c1 [Alpelisib (BYL719)],0.31
7,CCC(=O)NS(=O)(=O)c1ccc(-c2c(-c3ccccc3)noc2C)cc1 [Parecoxib Sodium],1.65
8,Cc1nnc(NS(=O)(=O)c2ccc(N)cc2)s1 [Sulfamethizole],-1.19
9,Cc1cc(=O)n(-c2ccccc2)n1C [Antipyrine],-0.59
10,CCC1=C(C)CN(C(=O)NCCc2ccc(S(=O)(=O)NC(=O)N[C@H]3CC[C@H](C)CC3)cc2)C1=O [Glimepiride],0.24
11,C#C[C@]1(O)CC[C@H]2[C@@H]3CCC4=CC(=O)CC[C@@H]4[C@H]3CC[C@@]21CC [Levonorgestrel],-0.99
12,CN1CCC(=C2c3ccccc3CCc3sccc32)CC1 [Pizotifen Malate],-0.03
13,CS(=O)(=O)c1ccc([C@@H](O)[C@@H](CF)NC(=O)C(Cl)Cl)cc1 [Florfenicol],-1.52
14,CN[C@@H]1[C@H](O[C@H]2[C@H](O[C@H]3[C@H](O)[C@@H](O)[C@H](N=C(N)N)[C@@H](O)[C@@H]3N=C(N)N)O[C@@H](C)[C@]2(O)C=O)O[C@@H](CO)[C@H](O)[C@H]1O [Streptomycin sulfate],0.19
15,COCC1=C(C(=O)OC(C)OC(=O)OC(C)C)N2C(=O)[C@@H](NC(=O)/C(=N\OC)c3csc(N)n3)[C@H]2SC1 (stereo not given in full) [Cefpodoxime proxetil],0.76
16,CCCCN1CCCC[C@H]1C(=O)Nc1c(C)cccc1C [Levobupivacaine HCl],-1.34
17,C[C@@H](O)[C@H]1C(=O)N2C(C(=O)O)=C(SCCNC=N)C[C@H]12 [Imipenem],0.44
18,Oc1c(I)cc(I)c2cccnc12 [Diiodohydroxyquinoline],2.21
19,CCS(=O)(=O)CCn1c([N+](=O)[O-])cnc1C [Tinidazole],-1.1
20,NCCc1ccc(O)c(O)c1 [Dopamine HCl],-0.38

row,Compound,z-score of subpopulation abundance
1,CC(=O)NC[C@H]1CN(c2ccc(N3CCOCC3)c(F)c2)C(=O)O1 [Linezolid],-0.27
2,OC[C@H]1O[C@H](OCC2O[C@@H](O)[C@H](O)[C@@H](O)[C@@H]2O)[C@H](O)[C@@H](O)[C@H]1O (stereo not given in full) [Melibiose],-0.15
3,C#C[C@]1(OC(C)=O)CC[C@H]2[C@@H]3CCC4=C[C@@H](OC(C)=O)CC[C@@H]4[C@H]3CC[C@@]21C [Ethynodiol diacetate],-0.18
4,COc1cc2c(cc1OC)-c1cc3ccc(OC)c(OC)c3c[n+]1CC2 [Palmatine],1.01
5,CC(C(=O)O)c1ccc(C(=O)c2cccs2)cc1 (stereo not given) [Suprofen],-0.73
6,Cc1c(C)c2c(c(C)c1O)CCC(C)(CCCC(C)CCCC(C)CCCC(C)C)O2 (stereo not given) [Vitamin E],-1.28
7,CN[C@@H]1[C@@H](O)[C@@H](O[C@@H]2[C@@H](O)[C@H](O[C@H]3OC(CN)=CC[C@H]3N)[C@@H](N)C[C@H]2N)OC[C@]1(C)O [Sisomicin sulfate],0.61
8,CC1=CC[C@@](O)(C(C)C)CC1 [Terpinen-4-ol],-0.39
9,O=C(O)CCCCCCCC(=O)O [Azelaic acid],-0.04
10,COc1ccc2[nH]c([S+]([O-])Cc3ncc(C)c(OC)c3C)nc2c1 (stereo not given) [Omeprazole Sodium],-0.21
11,CCc1cccc2c3c([nH]c12)C(CC)(CC(=O)O)OCC3 (stereo not given) [Etodolac],-0.61
12,CCN(CC)CC#CCOC(=O)C(O)(c1ccccc1)C1CCCCC1 (stereo not given) [Oxybutynin],-0.23
13,O=C1C(CC[S+]([O-])c2ccccc2)C(=O)N(c2ccccc2)N1c1ccccc1 (racemic) [(+/-)-Sulfinpyrazone],0.14
14,COc1c(N2CCNC(C)C2)c(F)cc2c(=O)c(C(=O)O)cn(C3CC3)c12 (stereo not given) [Gatifloxacin],-0.89
15,NNc1nncc2ccccc12 [Hydralazine HCl],-0.62
16,CC1(C)S[C@@H]2[C@H](NC(=O)[C@H](N)c3ccc(O)cc3)C(=O)N2[C@H]1C(=O)O [Amoxicillin trihydrate],-0.15
17,Nc1ccc(S(=O)(=O)Nc2ccccn2)cc1 [Sulfapyridine],-0.46
18,Cc1c(OCC(F)(F)F)ccnc1C[S+]([O-])c1nc2ccccc2[nH]1 (stereo not given) [Lansoprazole],-0.45
19,COc1cnc(NS(=O)(=O)c2ccc(N)cc2)nc1 [Sulfameter],0.07
20,CN(CCOc1ccc(NS(C)(=O)=O)cc1)CCc1ccc(NS(C)(=O)=O)cc1 [Dofetilide],-0.88
